# Test results reported in PubChem BioAssay (NCATS).
# Inconclusive results are not listed. A call without a number means that no potency is given here. Values without a mark were called inactive. Active and inactive are the calls of the source. Calls follow the shape of the dose curve; as a rule, active = well fitted inhibition curve with a large enough effect; inconclusive = small, poorly fitted or top-dose-only effect; inactive = flat fitted curve, though single readings scatter.
# Experiment: Primary qHTS for inhibitors of nuclear receptor binding SET domain protein 2 (NSD2) in an isogenic RCH-ACV NSD2 p.E1099K mutant (9B) (AID 1645876); also: nearly all actives have a fitted effect of over 70% in size
# Details: RCH-ACV (leukaemia line) NSD2 E1099K (9B) viability, CellTiter-Glo, 72 h; series mostly up to 44.9 µM
Structure (SMILES),Potency,"activity change, negative = viability loss"
CO/N=C(/C(=O)N[C@@H]1C(=O)N2C(C(=O)O)=C(Cn3ccc(=N)n3CCO)CS[C@H]12)c1csc(N)n1,inactive,–
CC1CC(C(O)C(C)(C)O)OC2CC3(C)C4(C)CCC5C(C)(C)C(=O)CCC5(C)C4CCC3(O)C12O (stereo not drawn),inactive,–
C[C@H]1CC(=O)Nc2cccc(-c3cnn(C(C)(C)C)c3)c2N1,inactive,–
O=C(CC1C(=O)Nc2ccccc21)OC[C@H]1O[C@@H](OCCc2ccc(O)cc2)[C@H](O)[C@@H](O)[C@@H]1O (stereo partly drawn),inactive,–
CC1(C)CCC2(C(=O)OC3OCC(O)C(O)C3O)CCC3(C)C(=CCC4C5(C)CC(O)C(OC6OC(COC7OCC(O)C(O)C7O)C(O)C(O)C6O)C(C)(C)C5CCC43C)C2C1 (stereo not drawn),–,-10.4% [at 9.23 µM]
C/C=C(\C)C(=O)O[C@@H]1CC2[C@@H](CC=C3C[C@@H](O[C@H]4C[C@H](OC)[C@H](O[C@H]5C[C@H](OC)[C@H](O[C@@H]6O[C@H](C)[C@@H](O[C@H]7C[C@H](OC)[C@H](O[C@@H]8O[C@H](CO)[C@@H](O)[C@H](O)[C@H]8O)[C@@H](C)O7)[C@H](OC)[C@H]6O)[C@@H](C)O5)[C@@H](C)O4)CC[C@@]32C)[C@@]2(O)CC[C@H](C(C)=O)[C@@]12C (stereo partly drawn),–,-8.77% [at 9.23 µM]
CC1CC(=O)C2=C(CCC3(O)C(O)c4c(O)cccc4C(=O)C23O)C1 (stereo not drawn),inactive,–
C/C1=C\CCC(C)CCO[C@@H]2O[C@H](CO[C@@H]3OC[C@H](O)[C@H](O)[C@H]3OC1=O)[C@@H](O)[C@H](O)[C@H]2O (stereo partly drawn),inactive,–
